Source: PubChem BioAssay AID1578 (Sanford-Burnham Center for Chemical Genomics, 2009)
Hit rate of the full screen: of about 290,000 compounds, about 3,000 (1%) were called active. Shown is part of a subset that was picked to be rich in actives. A number with no mark means an inactive call. No stated cut-off is given here; in the data, active means inhibition mostly above about 36% (no sharp cut-off); inactive means mostly below about 34%.

assay: NOD1 signaling inhibitors, primary screen, cell-based, luminescence, uHTS (AID 1578); conditions: NOD1-driven NF-kB luciferase reporter cells, at 4 µM, stronger effect = higher value;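 further: HEK-293T reporter cells stimulated with the NOD1 agonist gamma-tri-DAP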

Compound	inhibition
CCCN(CCC)C(=S)NC(=O)c1ccc(-c2ccccc2)cc1	52.6% (active)
O=S(=O)(NCc1ccco1)c1ccc(Cl)nc1	-15.7%
COc1ccc(N=C2NN=C(c3ccc4c(c3)OCCO4)CS2)cc1	-44.7%
Oc1nc(Nc2ccccc2)sc1/C=C1\C=Nc2ccccc21	-13.5%
Cc1cc(C)c(C)c(/C=C(/C#N)C(N)=S)c1C	14.2%
Cc1csc(NC(=O)c2ccc(C(=O)Nc3nc(C)cs3)cc2)n1	2.7%
O=C(NC1CCCCC1)N1CCCC(CNS(=O)(=O)Cc2ccccc2)C1 (centres undefined)	-23.7%
Cc1ccc(CNC(=O)CCS(=O)(=O)c2cc3c(cc2Cl)NC(=O)CO3)cc1	-6.8%
Cc1cc(Cl)ccc1NC(=S)N1CCN(Cc2ccc3c(c2)OCO3)CC1	79.9% (active)
CN(C)c1ccc(/C=C/c2cccc[n+]2[O-])cc1	2.7%
COc1cccc(/C=C2\SC(=S)N(CCCC(=O)N3CCCCC3)C2=O)c1	0%
COc1cccc(/C=N/Nc2ccccc2C(=O)O)c1O	-5.1%
COc1ccc(-c2nn(CC(=O)Nc3ccc(Cl)c(Cl)c3)c(=O)c3ccccc23)cc1	15.6%
COc1ccc(OC)c(NC(=O)COC(=O)/C=C/c2c(C)nn(C3CCS(=O)(=O)C3)c2Cl)c1 (centres undefined)	-5%
CC(C)(Oc1ccc(Cl)cc1)C(=O)Nc1ccc2oc(=O)ccc2c1	-7.5%
COCC1CCN(Cc2cn[nH]c2-c2cc3ccccc3o2)C1 (centres undefined)	-18.7%
N#CC(C#N)=C1C=CC=CN1/C(=C\c1ccco1)C(=O)c1ccccc1	-25.3%
Brc1ccc(-c2nc(-c3ccncc3)no2)cc1	-20.7%
COc1cc(NC(=O)CSc2nccc(=O)[nH]2)c(C)cc1[N+](=O)[O-]	-24.5%
O=C(NCCOc1ccccc1)C1CCC(=O)N(CCCN2CCOCC2)C1 (centres undefined)	-28.6%
COc1ccc(OC)c(-c2cc(C(=O)NCCN3CCOCC3)no2)c1	-5.6%
COc1ccc(OCc2cccc(C(=O)Nn3cc([N+](=O)[O-])cn3)c2)cc1	50.9% (active)
COc1ccc(-c2cc(-c3ccccc3)nc(SC(C)C(=O)O)c2C#N)cc1 (centres undefined)	-21.4%
CN(C)C(=O)Nc1ccccc1CC[N+](=O)[O-]	-28.5%
CCC(=O)Nc1cccc(-c2cnc3ccccc3n2)c1	-54.6%

Compound	inhibition
Cc1cc(C)[n+](-c2ccc(C(C)C)cc2)c2[nH]c(=O)[nH]c(=O)c12	-20.8%
Cc1cc(C)n2nc(C(=O)Nc3c(C)nn(Cc4ccc(F)cc4)c3C)cc2n1	-36.9%
CCOc1cccc(-c2nnc3sc(-c4ccc(C)cc4)nn23)c1	-0.8%
CC(C)=CC(=O)Nc1c(C)cc(C)cc1Cl	-18%
COc1cccc(C(=O)NCCCNC(=O)c2cccc(OC)c2)c1	-4.9%
CC1CN(S(=O)(=O)c2cccs2)CC(C)O1 (centres undefined)	34.6% (active)
Cc1ccc(-c2nc(C=Nc3ccccc3)c(O)o2)cc1	-33.7%
Cc1nn2c3ccccc3n(Cc3ccccc3)c2nc1=O	-20.5%
Cc1[nH][nH]c(=O)c1C(c1c(C)[nH][nH]c1=O)c1cn(Cc2ccccc2Cl)c2ccccc12	83.9% (active)
COc1ccc(O)c(-c2[nH]ncc2C(=O)c2ccccc2C)c1	26.5%
O=C1CC(N(CCc2ccccc2)C(=S)Nc2ccccc2)C(=O)N1c1ccc(Br)cc1 (centres undefined)	-50%
CS(=O)(=O)c1cnc(-c2ccccc2)nc1-c1ccccc1Cl	23.1%
CCC(=O)Nc1ccc(Cl)c(NC(=O)c2cccc(OC)c2)c1	-28.2%
Cc1cccc(NC(=S)NC(=O)c2oc3ccccc3c2C)n1	-35.5%
Cc1noc(C)c1COC(=O)[C@@H](NC(=O)c1ccccc1Cl)C(C)C	-17.3%
CC(C)N1C/C(=C/c2cccnc2)C(=O)/C(=C/c2cccnc2)C1	49.5%
CS(=O)(=O)N(CC(=O)NCCSCc1c(F)cccc1Cl)c1cccc([N+](=O)[O-])c1	-2.1%
CCOC(=O)Cc1csc(NC(=O)CN2CCN(CC)CC2)n1	-2.4%
CCSc1nnc(NC(=O)C2CCCCC2)s1	-31.5%
COc1ccccc1-n1cnc2sc(-c3ccccc3)cc2c1=O	30.1%
CCOC(=O)c1ccc(NC(=S)NCCc2ccccc2F)cc1	-22.7%
CC[n+]1c(-c2ccccc2)csc1Nc1c(C)n(C)n(-c2ccccc2)c1=O	-17.7%
O=C(Nc1ccc(Cl)cc1)Nc1nnc(CSc2ccc(Cl)cc2)s1	-8.9%
COc1ccc(/C=N/NC(=O)c2cc(C(C)(C)C)[nH]n2)cc1COc1ccc(F)cc1F	44.1% (active)
NC(=O)CCc1nc2cc(C(F)(F)F)ccc2n(Cc2ccccc2)c1=O	-13%

Compound	inhibition
COc1ccc(NC(=O)Cn2ncc(Cl)c(Cl)c2=O)cc1S(=O)(=O)N1CCOCC1	43.5%
Cc1ccccc1Oc1ncnc(N)c1[N+](=O)[O-]	4.6%
Cc1ccc(Sc2ccc(NC(=O)CCl)cc2)cc1C	21.2%
COc1ccc(NC(=O)CCN2C(=O)c3cccc([N+](=O)[O-])c3C2=O)cc1	-11.3%
O=C(Nc1ccccc1)Nc1ncc([N+](=O)[O-])s1	-0.5%
COc1ccc(N=N/C(=C\O)C(=O)c2cccs2)cc1	41.3% (active)
COc1ccc(Oc2nc3c(c(=O)n(C)c(=O)n3C)n2C)cc1	18.3%
C=CCn1c(Oc2cccc(C)c2)nc2c1c(=O)n(C)c(=O)n2C	-2.9%
O=C1NC(=S)S/C1=C/c1ccc(N2CCOCC2)o1	27.5%
CCOC(=O)C1(CCc2ccccc2)CCN(Cc2ccc(C(=O)OC)cc2)CC1	13.7%
CC(C)c1ccc(NC(=O)COC(=O)CCC(=O)c2cccs2)cc1	5.4%
O=C(O)c1cccc(Oc2ccc([N+](=O)[O-])cc2)c1	-8.3%
CCNC(=S)N(Cc1cc2cc(C)c(C)cc2[nH]c1=O)C1CCCC1	-35%
COc1ccc(/C=N/Nc2nc(-c3cccc(S(=O)(=O)N4CCCC4)c3)cs2)cc1OC	52.7%
COc1cc(NC(=O)c2ccccc2)c(OC)cc1Cl	-16.7%
COc1ccc(OCCC(=O)N2CCOCC2)cc1	-24%
COc1ccc(CNC(=O)C(c2ccc(C)o2)N(Cc2cccs2)C(=O)Cc2cccs2)cc1 (centres undefined)	68.3% (active)
c1csc(CNc2nc3ccccc3n2CCN2CCOCC2)c1	1.1%
COc1ccccc1CN(Cc1nc2ccccc2c(=O)[nH]1)S(=O)(=O)c1ccc(C)cc1	-16.5%
O=[N+]([O-])c1cc([N+](=O)[O-])c(Oc2c(Cl)cccc2Cl)cc1NN1CCCCC1	-4.9%
c1cc2[nH]snc2c2nc(C3CC3)nc12	63.2% (active)
C#CC(=O)N(c1cccc(OC)c1)C(C(=O)NC1CCCC1)c1cccs1 (centres undefined)	22.1%
O=[N+]([O-])c1cc([N+](=O)[O-])c(Oc2cccnc2Br)cc1NN1CCCCC1	5.9%
COc1ccc(CN(C)C(=O)c2ccc(COc3ccccc3)cc2)c(OC)c1	-11.1%
COCC(=O)OC/C(O)=C(\C#N)c1nc2ccccc2[nH]1	66.5% (active)

Compound	inhibition
Cc1cc(OCCCCCn2ccnc2)cc(C)c1Cl	48% (active)
COc1cc(/C=C/C(=O)c2ccc3c(c2)OCO3)cc(Cl)c1O	13.2%
Cc1cccc(NC(=O)Nc2ccc(C#N)cc2)n1	62.7% (active)
Cc1ccc(C(NC(=O)NCCCN2CCOCC2)=C(Cl)Cl)cc1F	34.4%
CC1CCc2cc(F)ccc2N1C(=O)CCl (centres undefined)	66.7% (active)
S=c1[nH]nc(C23CC4CC(CC(C4)C2)C3)n1Cc1ccco1	1.2%
Cc1ccc(Cn2nnc3c(=O)[nH]c(C4CCCN(S(=O)(=O)c5ccc(F)cc5)C4)nc32)cc1 (centres undefined)	-17.1%
COc1ccc(-c2csc(N3CCN(c4cc(C)nc5ccccc45)CC3)n2)cc1OC	54.5% (active)
Cc1cccc(C(P(=O)(c2ccccc2)c2ccccc2)P(=O)(c2ccccc2)c2ccccc2)n1	-2.9%
NNC(=O)CCN1CCN(Cc2ccccc2)CC1	45.4% (active)
CN(C)/C=C/C(=O)c1cnc(-c2ccccc2Cl)s1	-20.8%
O=C(Cc1ccc(F)cc1)OCN1C(=O)c2ccccc2C1=O	49.7% (active)
COc1ccccc1N1Cc2ccc(OC)c(OC)c2C1=O	-5.2%
CC1=C(C(=O)OCc2ccccc2)C(c2ccc(Cl)cc2)NC(=O)N1C (centres undefined)	-1.2%
Cc1ccc(C(=O)CSc2nc(C)cc(=O)[nH]2)cc1	-3.4%
Oc1ccc(-c2nc3c4c(ncn3n2)-c2ccccc2CC42CCCC2)cc1	99.8% (active)
COc1ccc(/C=N/Nc2snc(SC)c2C#N)cc1OC	-0.1%
COCCn1nnnc1CN(Cc1cc2cc(OC)c(OC)cc2[nH]c1=O)C1CCCC1	-13.9%
O=C1C(=O)N(CCCN2CCOCC2)C(c2ccc([N+](=O)[O-])cc2)/C1=C(/O)c1ccc2c(c1)OCO2 (centres undefined)	-24.9%
CCOC(=O)c1c(C2CC2)csc1NC(=O)COC(=O)c1cc(OC)c(OC)cc1[N+](=O)[O-]	-39.9%
COc1ccc(/C=N/c2nc3ccccc3n2C)cc1OC	-12.1%
Nc1[nH]c(N=NC(=O)c2ccc(Cl)cc2)c2ccccc12	-25.6%
CCc1nnc(NC(=O)c2ccc(S(=O)(=O)N3CCc4ccccc4C3)cc2)s1	-1.9%
N#Cc1c(Cl)nc(SCc2ccccc2)nc1-c1ccccc1	32.4%
